Bioassay records (PubChem BioAssay)
An excerpt weighted towards active compounds, which were near 2.3% of everything screened.
Bim-Mcl-1 = inhibitors of Bim-Mcl-1 interaction, human. 190,000 tested, 0.1% active. Bead-based flow cytometry, Bim peptide-Mcl-1 binding. Q07820. inhibition, % at 10 µM; in the data active = inhibition above about 40%;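 note: 0% = no compound tracer wells and 100% = peptide blocker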
Target sequence (Q07820 whole entry, looked up): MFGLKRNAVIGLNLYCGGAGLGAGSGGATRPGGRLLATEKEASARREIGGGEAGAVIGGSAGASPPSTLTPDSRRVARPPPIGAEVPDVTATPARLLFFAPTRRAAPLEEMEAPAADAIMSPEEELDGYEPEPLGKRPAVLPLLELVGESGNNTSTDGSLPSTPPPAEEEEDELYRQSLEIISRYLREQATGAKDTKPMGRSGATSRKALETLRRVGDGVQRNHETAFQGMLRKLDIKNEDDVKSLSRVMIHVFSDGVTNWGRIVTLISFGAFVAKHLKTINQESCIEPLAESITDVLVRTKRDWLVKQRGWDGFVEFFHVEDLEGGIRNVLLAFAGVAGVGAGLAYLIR
Bcl-xL primary = inhibitors of human Bcl-xL; Q07817; GST-Bcl-xL / FITC-Bim BH3 peptide fluorescence polarization; inhibition, % at 10.9 µM; 320,000 tested, 0.7% active; AID 2129;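 active = inhibition above the mean of all tested compounds plus 3 SD, cutoff set per campaign, cut at about 30% in these data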;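 note: 0% = DMSO wells and 100% = unlabeled Bim-BH3 peptide competitor; inhibitors lower millipolarization by displacing the labeled peptide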
Target sequence (Q07817 whole entry, looked up): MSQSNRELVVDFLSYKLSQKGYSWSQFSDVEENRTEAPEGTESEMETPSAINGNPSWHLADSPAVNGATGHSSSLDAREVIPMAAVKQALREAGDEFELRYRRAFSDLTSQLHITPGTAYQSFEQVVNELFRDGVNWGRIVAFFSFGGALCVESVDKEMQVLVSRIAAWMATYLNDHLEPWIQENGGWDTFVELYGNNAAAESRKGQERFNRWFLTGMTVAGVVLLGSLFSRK
GLD-1 TGE inh = GLD-1-TGE RNA interaction inhibition (C. elegans). purified GLD-1 + fluorescein TGE RNA, fluorescence polarization. inhibition, % at 5.96 µM. 320,000 tested, 0.44% active. AID 2280;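 active = percent inhibition above a per-plate cutoff, the plate mean of test compounds plus 3 SD, cut at about 30% in these data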;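 note: 0% = DMSO wells with GLD-1 and probe and 100% = wells lacking GLD-1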
Mcl1-Noxa inh = Mcl-1/Noxa interaction inhibition; Q07820; TR-FRET Mcl-1/Noxa peptide binding, 2 h; inhibition, % at 21.7 µM; 220,000 tested, 1.5% active; AID 1022;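 active = compounds that cut the protein-peptide binding signal by more than 50% relative to plate controls in a single-dose test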;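 note: His-tagged Mcl-1 with rhodamine Noxa BH3 peptide and terbium anti-His antibody; 0% = Mcl-1 plus Noxa peptide wells and 100% = peptide-only wells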
MCL1 BIM primary = inhibitors of human MCL1 binding to BIM-BH3 peptide | Q07820 | GST-MCL1 / FITC-Bim-BH3 fluorescence polarization | inhibition, % at 10.9 µM | 320,000 tested, 0.68% active;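 active = inhibition above the mean inhibition of all tested compounds plus 3 SD, set per campaign, cut at about 40% in these data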;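 note: 0% = DMSO wells and 100% = unlabeled Bim-BH3 peptide control; higher means more loss of mP so more displacement of Bim peptide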
Mcl1 Bid PPI = disrupts binding of human Mcl-1 to Bid peptide. Q07820. 220,000 tested, 0.97% active. TR-FRET Mcl-1/Bid-Dy647 peptide binding, 1536-well. inhibition, % at 21.7 µM;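 active = compounds that cut the binding signal by more than half at the single screening dose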;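 note: His-tagged Mcl-1 with europium anti-His antibody binding Bid BH3 peptide; 0% = Mcl-1 plus peptide wells and 100% = peptide-only wells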
BCLXL inh confirm = counter-screen for MCL1 inhibitors: confirmation of human Bcl-xL inhibitors; shares compounds with MCL1 BIM primary; GST-Bcl-xL / FITC-Bim BH3 peptide FP binding; inhibition, % at 10.9 µM; 1,700 tested, 54% active; AID 2166;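 active = inhibition above a cutoff equal to the mean inhibition of all tested compounds plus 3 SD, cut at about 30% in these data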;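 note: 0% = DMSO wells and 100% = unlabeled Bim BH3 control peptide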
MCL1 BIM confirm = confirmation of human MCL1 and BIM-BH3 interaction inhibitors; 1,700 tested, 61% active; AID 2168; inhibition, % at 10.9 µM; GST-MCL1 / FITC-Bim-BH3 fluorescence polarization; shares compounds with MCL1 BIM primary;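 active = inhibition above the average of all tested compounds plus 3 SD, cut at about 40% in these data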;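 note: 0% = DMSO wells and 100% = unlabeled Bim-BH3 control peptide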
Numbers without * were called inactive; x = no result given; + = active, no number.

SMILES | Bim-Mcl-1 | Bcl-xL primary | GLD-1 TGE inh | Mcl1-Noxa inh | MCL1 BIM primary | Mcl1 Bid PPI | BCLXL inh confirm | MCL1 BIM confirm
O=C(Nc1ccc(Nc2ccncc2)cc1)c1ccc(Nc2ccnc3ccc([N+](=O)[O-])cc23)cc1[N+](=O)[O-] | x | -3 | -7 | 80* | 43* | 90* | 13 | 27
COc1ccc(NC(=O)/C=C/c2cccc(Br)c2)cn1 | x | 91* | 67* | x | 99* | x | 74* | 86*
CC1CC(NC(=O)N(C)C)N(C)C(=O)N1 (stereo not given) | -2 | 1 | 7 | -3 | 0 | 3 | x | x
N#Cc1c(N)sc(=S)c2c1CCCC2 | 1 | 142* | 102* | 29 | 160* | -8 | 62* | 92*
C=CCc1cc(Cl)ccc1OCCNCCCOC | 0 | 8 | 6 | 26 | 10 | 18 | x | x
NC(=O)Cn1c(=O)n(Cc2ccco2)c(=O)c2c3c(sc21)CCCCC3 | -1 | 34* | 6 | 64* | 77* | -18 | 31* | 77*
CCOc1ccc(N=C2NC(=O)S/C2=C\c2ccc(N(C)C)cc2)cc1 | 2 | 70* | 43* | 14 | 80* | -75 | 96* | 113*
Cc1ccc(NC(=O)c2cc(-n3cnnc3)ccc2Cl)cc1 | 1 | -2 | 0 | 5 | -2 | -10 | x | x
CC(C)(C)OC(=O)[C@H]1[C@H](c2ccc([N+](=O)[O-])cc2)C2(C(=O)c3ccccc3C2=O)C2c3ccccc3C=NN21 (stereo not given in full) | -4 | 5 | -1 | 17 | 8 | -45 | x | x
CC1(OC(=O)c2ccco2)C(=O)C=C2C=C(C3CC3)OC=C2C1=O (stereo not given) | x | 75* | 63* | x | 79* | x | 40* | 59*
O=[N+]([O-])c1c(NCCO)cc(N2CCC3(CC2)OCCO3)c2nonc12 | 3 | -1 | -12 | 6 | -2 | -8 | x | x
CN1CCc2cccc3c2C1Cc1ccc(O)c(O)c1-3 (stereo not given) | x | 33* | 7 | x | 49* | x | 46* | 70*
Nc1cc(C(=O)O)c(N)c2c1C(=O)c1ccccc1C2=O | x | 155* | 112* | 96* | 180* | -86 | 161* | 195*
CC(=O)N/N=C(\N)c1nonc1N | x | 4 | 1 | 0 | 0 | -28 | x | x
NC(=O)c1ccc(NCCCN2CCOCC2)c([N+](=O)[O-])c1 | 10 | 1 | 3 | 5 | 9 | -39 | x | x
CCc1ccc(C(=O)NC(CCSC)C(=O)OC)cc1 (stereo not given) | 2 | 4 | 4 | -1 | 4 | -23 | x | x
O=C1c2ccccc2-c2onc3c(N4CCN(CCO)CC4)cc(N4CCN(C(=O)c5ccco5)CC4)c1c23 | x | 63* | 12 | x | 83* | x | 53* | 58*
O=C1/C(=C\c2cc(Br)cc(Br)c2O)SC(=S)N1Cc1ccccc1 | x | 21 | -12 | x | 51* | x | 24 | 49*
On1ccccc1=S | x | 1 | 0 | x | 68* | x | 2 | 2
Nc1c(NCc2ccccc2)c(=O)[nH]c(=O)n1Cc1ccccc1 | -6 | 70* | 86* | 11 | 88* | -55 | 8 | 15
CC(C)(C)N=C1NN=C(c2ccc(Cl)cc2)CS1 | x | -1 | -2 | 5 | -11 | -33 | x | x
NS(=O)(=O)c1cc(C(=O)NC2CCSc3ccccc32)ccc1Cl (stereo not given) | x | 34* | 6 | x | 79* | x | 30 | 70*
O=C(Nc1ccsc1C(=O)O)c1ccccc1Cl | x | 10 | -1 | x | 9 | x | x | x
COc1cccc(C2C=C(c3cccs3)Nc3ncnn32)c1OC (stereo not given) | 4 | 15 | 16 | 14 | 16 | -36 | x | x
Cc1ccc(C)n1-c1ccc(C(=O)O)cc1 | -3 | 11 | 5 | 62* | 45* | -48 | 21 | 41*
SMILES | Bim-Mcl-1 | Bcl-xL primary | GLD-1 TGE inh | Mcl1-Noxa inh | MCL1 BIM primary | Mcl1 Bid PPI | BCLXL inh confirm | MCL1 BIM confirm
COc1ccccc1-c1nnc(SC/C(O)=C(\C#N)c2nc3ccccc3[nH]2)n1C1CCCCC1 | -6 | 6 | 3 | -47 | -3 | -44 | x | x
Cc1cccc(NC(=O)CCN2CCOCC2)c1 | -1 | 0 | 6 | -19 | -3 | -19 | x | x
CCN(CC)C(=O)C1=C(C)NC(=O)NC1c1c(F)cccc1Cl (stereo not given) | -3 | -4 | 5 | 13 | -1 | -11 | x | x
CCCCNC(=O)C(C#N)c1nc2ccccc2nc1N1CCCC1 (stereo not given) | -4 | x | x | 11 | x | -1 | x | x
Cc1ccc2nc3c(cc(C(=O)NCc4ccco4)c(=N)n3Cc3ccco3)c(=O)n2c1 | -1 | 30 | 0 | 22 | 58* | -31 | 13 | 7
CN1C(C)(C)CC(NC(=O)c2ccco2)CC1(C)C | x | 4 | 3 | x | 1 | x | x | x
CN1C=CC2=C(C#N)C(N)C(C#N)(C#N)C(c3ccccc3)C2C1 (stereo not given) | -1 | 90* | 46* | -9 | 90* | -28 | 40* | 56*
